Experimental data from PubChem BioAssay AID624330 (Southern Research Specialized Biocontainment Screening …, 2012).
Screen size: about 340,000 compounds; about 2,100 (0.62%) were called active.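 Rule for the calls: active = first-screen hits whose inhibition reached a set limit at any dose in the follow-up dose series; inconclusive = inhibition above the set first-screen limit but never retested; inactive = the rest.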 Not all results are given here. Potency and affinity values are given separately.

Molecular target: Rac GTPase-activating protein 1 (Homo sapiens) (UniProt Q9H0H5)
Sequence (Q9H0H5 whole entry, looked up): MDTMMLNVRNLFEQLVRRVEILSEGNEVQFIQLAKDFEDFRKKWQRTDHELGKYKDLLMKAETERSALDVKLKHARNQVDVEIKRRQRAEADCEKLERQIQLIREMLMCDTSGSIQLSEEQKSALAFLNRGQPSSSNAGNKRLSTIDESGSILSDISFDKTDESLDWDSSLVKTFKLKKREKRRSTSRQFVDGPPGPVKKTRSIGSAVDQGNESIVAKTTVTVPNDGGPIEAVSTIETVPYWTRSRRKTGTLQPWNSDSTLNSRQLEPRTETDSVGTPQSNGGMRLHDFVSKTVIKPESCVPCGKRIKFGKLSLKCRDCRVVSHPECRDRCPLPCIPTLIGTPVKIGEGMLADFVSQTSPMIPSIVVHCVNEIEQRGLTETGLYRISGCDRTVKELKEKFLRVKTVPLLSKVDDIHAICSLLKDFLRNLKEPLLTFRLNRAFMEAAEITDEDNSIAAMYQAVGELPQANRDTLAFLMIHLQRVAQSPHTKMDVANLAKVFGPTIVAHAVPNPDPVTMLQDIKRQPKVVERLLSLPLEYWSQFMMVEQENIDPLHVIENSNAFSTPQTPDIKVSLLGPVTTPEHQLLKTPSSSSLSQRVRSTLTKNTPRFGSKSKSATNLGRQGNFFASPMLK
Assay: MgcRacGAP GTPase-activating activity inhibitors, confirmation, biochemical, ADP Hunter fluorescence, primary and confirmatory (AID 624330);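 note: fluorescence reports GDP produced by GAP-driven GTP hydrolysis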
Conditions: MgcRacGAP-stimulated Rac1 GTP hydrolysis, at 30 µM, active compounds read high, GST-tagged Rac1 F28L mutant substrate

inhibition, inactive:
CCc1nc(N)c(C#N)c(-c2ccc(F)cc2)c1C 16%
O=C(Nc1ccc(C(F)(F)F)cc1)C1CC(=O)N(c2ccc3c(c2)OCCO3)C1 (stereo unspecified) 11.2%
[O-]/C(=C(\C(=S)Nc1cccc2ccccc12)[n+]1ccccc1)c1ccc(OC(F)F)cc1 8.46%
O=C(COC(=O)c1ccccc1O)Nc1ccc(OC(F)F)cc1 6.22%
Cc1ccc(S(=O)(=O)C2CCCCC2=O)cc1 (stereo unspecified) 12.8%
Nc1ccc(CCC(=O)N2CCCC2)cc1 3.67%
COc1cc(/C=N/NC(=O)c2cccc([N+](=O)[O-])c2)cc(OC)c1O 6.29%
CCN(CC)c1ccc(/C=N/NS(=O)(=O)c2cccc([N+](=O)[O-])c2)cc1 23.2%
O=[N+]([O-])c1cccc(/C=N/NS(=O)(=O)c2ccccc2)c1 3.56%
O=C(CNC(=O)c1cccc(F)c1)N/N=C/c1cccc([N+](=O)[O-])c1 4.45%
Cc1ccc(S(=O)(=O)N/N=C/c2ccc(O)c(O)c2)cc1[N+](=O)[O-] 30.2%
COc1cc(/C=N/NS(=O)(=O)c2ccc(C)c([N+](=O)[O-])c2)cc([N+](=O)[O-])c1O 22.1%
Cc1c(Cl)c([N+](=O)[O-])nn1Cc1ccc(C(=O)N/N=C\c2cccc(Br)c2)o1 6.83%
Cc1c(Cl)c([N+](=O)[O-])nn1Cc1ccc(C(=O)N/N=C\c2ccccn2)o1 3.44%
O=C(C1CCN(S(=O)(=O)N2CCCCC2)CC1)N1CCCCC1 6.28%
CC1=C(C(=O)N2CCCC(CCC(=O)NCc3ccc(F)c(F)c3)C2)OCCO1 (stereo unspecified) 6.22%
COc1ccc(/C=N/NC(=O)c2cccc([N+](=O)[O-])c2)cc1O 8.06%
COc1ccc(/C=N/NC(=O)c2cccc([N+](=O)[O-])c2)cc1OC 7.73%
Cc1cccc(NC(=O)CSc2nnc(CNC(=O)c3cccs3)o2)c1C 8.9%
CC(C)NC(=O)CSCc1c(F)cccc1Cl 9.25%
Cc1ccc(-c2nc3cnccn3c2Nc2ccc3c(c2)OCO3)cc1 24.2%
Cc1ccn2c(NCc3ccc4c(c3)OCO4)c(-c3ccc(O)cc3)nc2c1 15.5%
Oc1ccc(-c2nc3ncccn3c2Nc2ccc3c(c2)OCCO3)cc1 11.9%
Cc1cccc(Nc2c(-c3ccc(N4CCOCC4)cc3)nc3ncccn23)c1 7.86%
Oc1ccc(-c2nc3ccccn3c2NCc2ccc3c(c2)OCO3)cc1 24.6%
Cc1ccc(-c2nc3ccccn3c2NCc2ccc3c(c2)OCO3)cc1 11.7%
S=C1NC[C@H](CC2CCCCC2)N1CC1CCCCC1 5.21%
COc1c(C)cc(C(=O)C2CCCN(Cc3cccc4nccnc34)C2)cc1C (stereo unspecified) 5.94%
CCCNC(=O)Nc1nnc(C2CC2)s1 2.83%
Cc1ccc(C(=O)NCCc2ccccc2)cc1S(=O)(=O)N1CCOCC1 1.5%
CCN(CC)CCCNC(=O)c1cc2c(-c3ccc(Cl)cc3)nn(C)c2s1 15.3%
CCCN(CCC)CCNC(=O)c1cc2c(-c3ccc(Cl)cc3)nn(C)c2s1 31.8%
CCOc1ccc(-c2nnc(SCC(=O)O)n2Cc2ccccc2)cc1 8.65%
COc1ccc(C)cc1NC(=O)CNC(c1ccccc1)c1ccccc1 1.89%
COc1ccc(C)cc1NC(=O)C(NCC1CCCO1)c1ccccc1 (stereo unspecified) 6.45%
CCOc1ccc(-c2csc(NC(=O)c3cccc(N4C(=O)CCC4=O)c3)n2)cc1 1.94%
COc1ccc(Cl)cc1NC(=O)NN1CCN(C)CC1 9.05%
COc1cccc(-c2c(C(=O)N/N=C(\C)c3ccco3)nnn2-c2nonc2N)c1 3.24%
O=[N+]([O-])c1ccc(/C=N/n2c(-c3cccnc3)n[nH]c2=S)cc1 14.5%
S=c1[nH]nc(-c2cccnc2)n1/N=C/c1ccc(Br)s1 8.12%
C(=N\N=C\c1cccs1)/c1cccs1 3.75%
c1cncc(-c2nnc3n2N=C(c2cccs2)CS3)c1 7.37%
Cc1ccc(/C=N/n2c(C)nnc2C)s1 5.21%
Cc1nnc(C)n1/N=C/c1cccc([N+](=O)[O-])c1 0.71%
Cc1nnc(C)n1/N=C/c1cccs1 17.6%
Cc1ccc(-c2n[nH]c(=S)n2/N=C/c2cccs2)cc1 25.8%
O=C(CCNC(=O)c1ccco1)NCc1ccc(C(=O)O)cc1 10.3%
O=C(NCc1cccnc1)c1ccc([N+](=O)[O-])cc1 6.96%
CC1(C)CC(=O)C2=C(C1)NC(SCC(N)=O)=C(C#N)C21CCCCC1 7.26%
CC(C)Oc1ccc(OCCn2c(S(=O)(=O)O)nc3c(N)ncnc32)cc1 2.7%
Cc1ccccc1OCCn1c(S(=O)(=O)O)nc2c(N)ncnc21 9.98%
Cc1ccccc1OCCn1cnc2c(N)ncnc21 -13%
CCOc1ccc(OCCn2c(S(=O)(=O)O)nc3c(N)ncnc32)cc1 12.6%
CN1CCN(C(=O)CSc2cc(=O)n(C)c3ccccc23)CC1 6.45%
CCOC(=O)N1CCC(NC(=O)C(CC(C)C)NC(=O)C2CCCCC2)CC1 (stereo unspecified) 9.57%
Cc1ccc(S(=O)(=O)N2CCC(C(=O)NCCc3ccccn3)CC2)cc1 -0.14%
COc1ccc(Br)cc1C(=O)NC(=S)Nc1ccc(Cl)c(C(=O)O)c1 5.62%
COc1cc(/C=C2\SC(c3ccccc3)=NC2=O)cc(Cl)c1O 27.3%
COc1cc(/C=C2\SC(N)=NC2=O)cc(Br)c1O 29.2%
COc1cc(/C=C2/SC(=S)N(Cc3ccccc3)C2=O)cc(Cl)c1O 10%
COc1ccc(Br)cc1/C=C/C(=O)NC(=S)Nc1ccc(Cl)c(C(=O)O)c1 6.62%
COc1ccc(/C=C2\SC(N)=NC2=O)cc1Cl 1.73%
CC1CCCCN1C(=O)c1ccc(CS(=O)(=O)Cc2ccccc2)cc1 (stereo unspecified) 8.5%
CCN1CCN(C(=O)c2[nH]c3ccc(OC)cc3c2C)CC1 6.11%
Cc1ccc(S(=O)(=O)NCCc2c[nH]c3ccccc23)cc1 4.49%
COc1ccc(CCNC(=O)CCn2c(=O)c3cccn3c3ccc(F)cc32)c(OC)c1OC 12.9%
O=C1NCC(COc2cccc3ccccc23)O1 (stereo unspecified) -1.12%
Cn1c(O)c(N=NC(=O)CNC(=O)c2cccnc2)c2ccccc21 4.23%
CCN1C[C@@H]2[C@@H]3C(=O)N(Cc4ccccc4)C(=O)[C@@H]3[C@](C)(C1=O)N2C(=O)c1ccc(Br)cc1 7.24%
O=C(CNC(=O)c1ccc(Br)o1)Nc1ccc(F)c(S(=O)(=O)N2CCOCC2)c1 5.58%
Clc1ccc(/C=N/N2CCCCC2)cc1 7.04%
Clc1ccc(C=NN2CCCCCC2)cc1 -2.87%
CCOc1ccc(NC(=O)C(C)Oc2ccccc2C(=O)Nc2ccc(C)c(Cl)c2)cc1 (stereo unspecified) 5.67%
CC1(NC(=O)NCc2ccccc2)CCS(=O)(=O)C1 (stereo unspecified) 10.2%
O=C(c1cccc(Cl)c1)N1CCC(c2nc3ccccc3[nH]2)CC1 9.71%
O=C1C(c2c(O)[nH]c3ccccc23)=Nc2ccccc21 8.12%
O=NC1=C(c2c(O)[nH]c3ccccc23)CCCC1 5.2%
Cc1ccc(NC(=O)COc2nc(C)cs2)cc1 4.7%
CC(=O)C[C@H](O)CC(=O)[C@H]1OC(=O)CC/C=C\Cc2ccccc21 5.25%
COc1cc(CNCc2ccc(OC)c(OC)c2OC)cc(OC)c1 15.6%
COc1cc(CNCc2ccc(C)cc2)cc(OC)c1OC 22.2%
COc1cc(CNCc2cccc3ccccc23)cc(OC)c1 25.2%
COc1ccc(CNCc2ccccc2C(F)(F)F)cc1 29.7%
CCCCn1c(N)c(N(CC(C)C)C(=O)c2cccc(S(=O)(=O)N(C)c3ccccc3)c2)c(=O)[nH]c1=O 5.29%
CCOC(=O)CC(NC(=O)c1ccccc1)c1ccc(OC)cc1 (stereo unspecified) 3.97%
COCCNC(=O)c1cccc(OC2CCN(Cc3ccccc3OCCO)CC2)c1 11.3%
O=C(NC(=S)N1CCCCCC1)c1ccccc1 2.51%
COc1cc2oc(-c3ccc(O)cc3)cc(=O)c2c(O)c1OC 18.1%
COc1c(O)cc2oc(-c3ccc(O)cc3)cc(=O)c2c1O 10.2%
CS(=O)(=O)N(Cc1ccco1)CC(O)Cn1cc(C=O)c2ccccc21 (stereo unspecified) 8.31%
CCN(CC(=O)Nc1cc(C)c(Cl)cc1OC)CC(=O)NC1CCS(=O)(=O)C1 (stereo unspecified) 8.4%
COc1ccc(Cl)cc1NC(=O)CN(C)C1CCS(=O)(=O)C1 (stereo unspecified) 6.99%
COCCNC(=O)CSc1ncnc2sc(-c3ccccc3)cc12 6.39%
COCCn1c(=NC(=O)c2ccc(S(=O)(=O)N3CCOCC3)cc2)sc2cc(S(N)(=O)=O)ccc21 8.39%
FC(F)(F)c1cnc2c(-c3ccc(Cl)cc3Cl)noc2c1 10.7%
CO/N=C/C(C(C)=O)C(=O)Nc1ccc(Cl)cc1Cl (stereo unspecified) 1.68%
